Rows were chosen to be rich in hits. Some 21% of all compounds tested hit in one or more screens of this group.
Cycloheximide cs: Cycloheximide Counterscreen for Small Molecule Inhibitors of Shiga Toxin; max response, %; cell reporter, cycloheximide protein synthesis inhibition counterscreen; hit rate 12% among 300,000; in the data active = max response mostly above about 13%, no sharp cut-off; inactive = mostly below about 14%; note: read at 38.3 µM for the half of the compounds with a filed dose
Shiga inhibitor: A qHTS for Small Molecule Inhibitors of Shiga Toxin; AID 2315, 2010; Vero cells, Shiga toxin protein synthesis inhibition reporter; inhibition, % at 38.7 µM; hit rate 9.2% among 290,000; in the data active = inhibition mostly above about 28%, no sharp cut-off; inactive = mostly below about 43%
Pf growth 96h: Primary qHTS for delayed death inhibitors of the malarial parasite plastid, 96 hour incubation; Potency, µM (doses to about 28.7 µM), hits mostly inhibitors; AID 504834, 2011; P. falciparum luciferase reporter growth, 96 h; hit rate 6.9% among 320,000
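Two-generation exposure (96 h) targets delayed-death phenotype. Reporter parasites carrying integrated firefly luciferase, in red cells at 2% hematocrit and 0.05% parasitemia final, kept at 37 C, 5% CO2; luminescence loss indicates inhibition.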
Pf growth 48h: Primary qHTS for delayed death inhibitors of the malarial parasite plastid, 48 hour incubation. P. falciparum luciferase growth in erythrocytes, 48 h. Potency, µM (series often up to 28.7 µM), actives largely listed as inhibitors. hit rate 5.9% among 310,000
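Luciferase-expressing parasites in RBCs, 2% Hct / 0.1% parasitemia final; RPMI 1640 + 0.5% Albumax; 37 C, 5% CO2, one generation; luminescence read-out, lower signal = inhibition.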
Hits are given with their value. Unless noted, calls come from the whole dose curve; as a rule, active = well fitted inhibition curve with a large enough effect; inconclusive = small, poorly fitted or top-dose-only effect, or another doubt; inactive = no such curve, though single readings can be large or run the other way.

How did Oc1ccc(NCc2cccs2)cc1 do in these assays?
Cycloheximide cs: 24.4; Shiga inhibitor: inactive; Pf growth 96h: inconclusive; Pf growth 48h: inconclusive

How did O=C(Nc1ccc(Cl)c(C(F)(F)F)c1)C(=O)N1CCCCC1 do in these assays?
Cycloheximide cs: 27; Shiga inhibitor: inactive; Pf growth 96h: inconclusive; Pf growth 48h: inactive

Results for Cc1nc2ccc(NC(=O)c3ccc(Br)o3)cc2s1 ?
Cycloheximide cs: 36.4; Shiga inhibitor: 66.5; Pf growth 96h: inactive; Pf growth 48h: inactive

How did CCOc1ccccc1OCCCC(=O)Nc1cccc(-n2cnnn2)c1C do in these assays?
Pf growth 96h: inactive; Pf growth 48h: inactive

What do the screens show for `COc1ccc(Cn2c(C)ccc2C)cc1`?
Cycloheximide cs: inactive; Shiga inhibitor: inactive; Pf growth 96h: inactive

How did CCOC(=O)/C(C#N)=N\Nc1cc(Cl)ccc1OC do in these assays?
Cycloheximide cs: inactive; Shiga inhibitor: inactive; Pf growth 96h: inactive; Pf growth 48h: inactive

How did COc1ccc(CNCCc2ccc(Cl)cc2Cl)cc1 do in these assays?
Cycloheximide cs: inactive; Shiga inhibitor: inactive; Pf growth 96h: 5.9µM; Pf growth 48h: inactive

Results for CCOc1ccc(-c2ccc(SCC(=O)Nc3nnc(C)s3)nn2)cc1 ?
Cycloheximide cs: inactive; Shiga inhibitor: inactive; Pf growth 96h: inactive; Pf growth 48h: inactive

Results for O=C(CC1(O)C(=O)N(Cc2cccc3ccccc23)c2ccccc21)c1cccnc1 (stereo not drawn) ?
Cycloheximide cs: inactive; Shiga inhibitor: inactive; Pf growth 96h: 3.7µM

How did O=S(=O)(c1ccc(N2CCCC2c2nc3ccccc3s2)nc1)N1CCOCC1 (stereo not drawn) do in these assays?
Cycloheximide cs: inactive; Shiga inhibitor: inactive; Pf growth 96h: 12µM; Pf growth 48h: 10µM

What do the screens show for `O=S(=O)(Nc1cc(F)ccc1F)c1cccc2nonc12`?
Cycloheximide cs: inactive; Shiga inhibitor: inactive; Pf growth 96h: inactive; Pf growth 48h: inactive

What do the screens show for `CCOc1cc(N2CCOCC2)c(OCC)cc1NC(=O)COc1ccc2ccc(=O)oc2c1`?
Cycloheximide cs: inactive; Shiga inhibitor: inactive; Pf growth 96h: inactive; Pf growth 48h: inactive

What do the screens show for `CCc1ccc(C2=Nn3c(nnc3-c3cccs3)SC2)cc1`?
Cycloheximide cs: inactive; Shiga inhibitor: inactive; Pf growth 96h: 1.85µM; Pf growth 48h: 2.08µM

What do the screens show for `O=C(Nc1ccccn1)c1ccc(NC(=O)c2ccco2)cc1`?
Cycloheximide cs: 40; Shiga inhibitor: 71; Pf growth 96h: inconclusive; Pf growth 48h: inactive

What do the screens show for `COc1ccccc1NC(=O)c1ccccc1NC(=O)c1ccccc1C(=O)O`?
Cycloheximide cs: 16; Pf growth 96h: inconclusive; Pf growth 48h: inactive

How did O=C(CSc1nc2ccccc2[nH]1)NCc1ccccc1 do in these assays?
Cycloheximide cs: 36; Shiga inhibitor: 68; Pf growth 96h: inconclusive; Pf growth 48h: inactive

Results for O=C(c1ccc(N2CCCC2=O)cc1)N1CCN(c2ccccc2F)CC1 ?
Cycloheximide cs: inactive; Shiga inhibitor: inactive; Pf growth 96h: inactive; Pf growth 48h: inactive

Results for COc1ccccc1NS(=O)(=O)c1cccc(C(=O)N/N=C2\CC(=O)CC(C)(C)C2)c1 ?
Cycloheximide cs: inactive; Shiga inhibitor: inactive; Pf growth 96h: inconclusive; Pf growth 48h: 13µM

How did S=c1[nH]nc(CSc2nc3ccccc3s2)n1C1CCCCC1 do in these assays?
Cycloheximide cs: inactive; Shiga inhibitor: inactive; Pf growth 96h: inconclusive; Pf growth 48h: inactive

How did CCCCC(=O)O[C@]1(C(=O)CO)CCC2C3CCC4=CC(=O)CCC4(C)C3C(O)CC21C (stereo partly drawn) do in these assays?
Pf growth 96h: inconclusive; Pf growth 48h: inactive

How did COc1ccc(CCn2c(-c3cc([N+](=O)[O-])cc([N+](=O)[O-])c3)nc3nc4ccccc4nc32)cc1 do in these assays?
Cycloheximide cs: inactive; Shiga inhibitor: inactive; Pf growth 96h: 0.74µM; Pf growth 48h: inconclusive

What do the screens show for `C[C@@H]1C[C@H]2[C@H]3C[C@@H](F)C4=CC(=O)C=C[C@]4(C)[C@@]3(Cl)[C@@H](O)C[C@@]2(C)[C@@H]1C(=O)COC(=O)C(C)(C)C`?
Pf growth 96h: 4.8µM; Pf growth 48h: 4.8µM

How did CN(C(=O)/C=C/c1ccco1)c1ccccc1C(=O)O do in these assays?
Cycloheximide cs: inactive; Shiga inhibitor: inactive; Pf growth 96h: inactive; Pf growth 48h: inactive

What do the screens show for `OC(COCc1ccc2c(c1)OCO2)CN1CCC(Cc2ccccc2)CC1` (stereo not drawn)?
Cycloheximide cs: inactive; Shiga inhibitor: inactive; Pf growth 96h: inactive; Pf growth 48h: inactive

What do the screens show for `N#Cc1ccccc1OCCN1C(=O)c2ccccc2C1=O`?
Cycloheximide cs: 40; Shiga inhibitor: 86; Pf growth 96h: inactive; Pf growth 48h: inactive

What do the screens show for `O=C(COc1ccc(Cl)cc1)Nc1ccccc1Cl`?
Cycloheximide cs: 49; Shiga inhibitor: 76; Pf growth 96h: inconclusive; Pf growth 48h: inconclusive

How did O=C(N/N=C/c1ccc(Br)s1)Nc1ccccc1 do in these assays?
Cycloheximide cs: 46; Shiga inhibitor: inactive; Pf growth 96h: inactive; Pf growth 48h: inactive

How did O=C(COc1ccccc1)Nc1ccc(S(=O)(=O)N2CCCCCC2)cc1 do in these assays?
Cycloheximide cs: inactive; Shiga inhibitor: inactive; Pf growth 96h: inconclusive

What do the screens show for `c1ccc(-c2nnc(CN3CCC4(CC3)OCCO4)o2)cc1`?
Cycloheximide cs: inactive; Shiga inhibitor: inactive; Pf growth 96h: inconclusive; Pf growth 48h: inactive

Results for Cc1ccc(NC2(c3nnnn3-c3c(C)cccc3C)CCCCC2)cc1 ?
Cycloheximide cs: inactive; Shiga inhibitor: inactive; Pf growth 96h: inconclusive; Pf growth 48h: 13µM

How did O=c1[nH]c2cc3c(cc2cc1CN(Cc1nnnn1CC1CCCO1)C1CCCC1)OCO3 (stereo not drawn) do in these assays?
Cycloheximide cs: inactive; Shiga inhibitor: inactive; Pf growth 96h: 10µM; Pf growth 48h: inactive

What do the screens show for `CC(=O)N1CN(C2CC(C)(C)NC(C)(C)C2)Cc2c1sc1c2CCCC1`?
Cycloheximide cs: inactive; Shiga inhibitor: inactive; Pf growth 96h: 12µM; Pf growth 48h: 12µM

Results for O=C(CC1C(=O)NCCN1Cc1cccc(F)c1)NCCCCCN1CCOCC1 (stereo not drawn) ?
Cycloheximide cs: inactive; Shiga inhibitor: inactive; Pf growth 96h: inactive; Pf growth 48h: inactive

What do the screens show for `Cc1ccc(NC(=O)C(C)OC(=O)/C=C/c2ccccc2)cc1` (stereo not drawn)?
Cycloheximide cs: inactive; Shiga inhibitor: inactive; Pf growth 96h: inactive; Pf growth 48h: inactive

What do the screens show for `CCOC(=O)C1=C(COC(=O)COc2ccc(C#N)cc2)NC(=O)NC1C` (stereo not drawn)?
Cycloheximide cs: inactive; Shiga inhibitor: inactive; Pf growth 96h: inactive; Pf growth 48h: inactive

Results for COc1cccc(CNC(=O)Cc2ccc(S(=O)(=O)N3CCOCC3)s2)c1 ?
Pf growth 96h: inactive; Pf growth 48h: inconclusive

What do the screens show for `COc1ccc(Cn2nnc3c(=O)[nH]c(C4CCN(S(=O)(=O)c5ccc(C)cc5)CC4)nc32)cc1`?
Cycloheximide cs: inactive; Shiga inhibitor: inactive; Pf growth 96h: inconclusive; Pf growth 48h: inconclusive

Results for COCCn1c(=NC(=O)/C=C/c2ccccc2)sc2cc(NC(C)=O)ccc21 ?
Cycloheximide cs: inactive; Shiga inhibitor: inactive; Pf growth 96h: 2.62µM; Pf growth 48h: inconclusive

Screening results deposited in PubChem by National Center for Advancing Translational Sciences (NCATS).
